The results in this text go back to PubChem BioAssay.

SMILES strings stand for the structures. Results filed as inconclusive are left out. Calls of active or inactive are those of the source.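 How the source made its calls, unless noted: active means GFP signal, as percent of the solvent control, above the screen mean plus 3 SD, about 149; inconclusive means no reading because the compound's own fluorescence upset strain identification; inactive means the rest.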

The nature of assay [1]: rapamycin-like changes in RPL19A-GFP expression – cell-based, S. cerevisiae, multiplex flow cytometry, primary screen (AID 1862; in the data active means percent of DMSO control GFP below about 86%;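 further: lower values mimic rapamycin by blocking the RPL19A rise seen in DMSO cells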). To be noted: S. cerevisiae RPL19A-GFP strain, flow cytometry fluorescence, 3 h; at 10 µM; stronger effect = lower value.
Assay [2] is described as follows: TOR pathway GLN3 branch reporter MEP2-GFP changes – S. cerevisiae, multiplex flow cytometry, primary screen (AID 1867;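 active means GFP response, as percent of the DMSO control, above the screen-wide mean plus 3 SD, about 139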;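 further: median GFP channel fluorescence of barcode-gated MEP2-GFP cells measured by flow cytometry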). The following applies: S. cerevisiae MEP2-GFP strain, 3 h, at 10 µM, stronger effect = higher value, 100% means same as DMSO wells. In general terms: In flow cytometry, cells or beads pass a laser one at a time.
A short description of assay [3]: TOR pathway RTG branch CIT2 reporter changes – S. cerevisiae, GFP fusion, multiplex flow cytometry, primary screen (AID 1870;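 active means percent response above a set limit, the screen-wide mean plus 3 SD, cut at about 130% in these data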;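 further: barcoded CIT2-GFP strain pooled with four other GFP strains with rapamycin as positive control; median GFP fluorescence per well over plate mean of DMSO wells so 100% = DMSO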). To be noted: S. cerevisiae CIT2-GFP expression, 3 h, at 10 µM, stronger effect = higher value.
Assay [4] is described as follows: TOR pathway LAP4-GFP level changes – S. cerevisiae, multiplex flow cytometry, primary screen (AID 1873). The following applies: S. cerevisiae LAP4-GFP expression, 3 h, at 10 µM, stronger effect = higher value.
Assay [5] in a line: yeast AGP1-GFP level changes, GLN3 branch – cell-based, multiplex flow cytometry, S. cerevisiae, primary screen (AID 1887;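 active means GFP signal above the screen-wide mean plus 3 SD, that is over about 124.5% of the solvent control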;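 further: AGP1-GFP fusion strain of S. cerevisiae within a five-strain barcoded multiplex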). The following applies: 3 h, at 10 µM, stronger effect = higher value.
Assay [6] is described as follows: reduced mouse 2C T cell binding to pMHC/ICAM-1 vesicles – MLPCN validation set, flow cytometry, LFA-1/ICAM-1 modulator project, pilot screen (AID 2523;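 active means response below a set limit, under 55% cells CD8-positive and vesicle-bound, and CD8 cells' 90th-percentile brightness under 279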;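 on vesicle binding response: mean PE anti-B7-1 fluorescence of CD8+ cells relative to row control; 100% = QL9-loaded vesicles with DMSO vehicle in the same plate row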). The following applies: 2C mouse CD8+ T cells, at 7 µM, stronger effect = lower value; double positive events: measured here: CD8+/vesicle+ event percentage.
Assay [7] has as its target Integrin beta-1 (Homo sapiens) + Integrin alpha-4 (Homo sapiens) (UniProt P13612+P05556). Put plainly: alpha4beta1 integrin LIBS antibody binding reduction – U937 cells, HUTS-21 mAb, flow cytometry, validation set, VLA-4 allosteric modulator project, pilot screen (AID 2674;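 active means inhibition above 50%, about 3 SD of the validation set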;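 further: antibody binding induced by the VLA-4 ligand LDV present at three times its Kd; 0% = LDV ligand with antibody and no compound and 100% = antibody without LDV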). To be noted: HUTS-21 LIBS mAb binding, at 6.7 µM, stronger effect = higher value, binding induced by LDV ligand.

A short description of assay [8]: calorie-restriction mimetic ROS inhibitors, yeast – validation compound set, pilot screen (AID 2706;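 active means superoxide response below 65% of plate, a cut near 3 SD across the whole screen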;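 further: yeast exposed to compound for one week at 30 degrees C before staining; 100% = mean of all compound wells on the same plate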). To be noted: S. cerevisiae aging, superoxide DHE fluorescence; at 10 µM; stronger effect = lower value.
The target in assay [9] is Beta-adrenergic receptor kinase 1 (Homo sapiens) (UniProt P25098). Put plainly: GRK2 binders displacing RNA aptamer, biochemical, validation, human GRK2, bead flow cytometry (AID 488806;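 active means aptamer binding inhibition above 30%, about 3 SD of noise from non-fluorescent compounds; inactive means inhibition at or below 30%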). To be noted: bead-bound GRK2, FAM-aptamer displacement, at 10 µM, stronger effect = higher value.
Assay [10] concerns the target Beta-2 adrenergic receptor (Homo sapiens) (UniProt P07550). Put plainly: agonist-induced loss of surface beta2AR – cell-based, FAP fluorogen, flow cytometry, validation set, pilot screen (AID 504459;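 active means percent response above 42, roughly 3 SD of non-fluorescent test compounds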;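 further: agonist-driven loss of surface beta2AR via internalization measured by FAP dye flow cytometry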). The following applies: Am2.2-beta2AR cells, at 10 µM, stronger effect = higher value.
Assay [11] has as its target AP-2 complex subunit beta (Homo sapiens) (UniProt P63010). The assay can be described thus: beta-arrestin/AP2 interaction blockers – biochemical, validation set, GST-AP2 beads, flow cytometry, pilot screen (AID 504541;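 active means inhibition above 54%, about 3 SD of non-fluorescent compounds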;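 further: AP2 carries R879A mutation and is captured from E. coli lysate; bead-bound FITC arrestin peptide fluorescence measuring arrestin peptide binding to AP2; 0% = DMSO wells and 100% = excess unlabeled arrestin peptide control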). The following applies: FITC arrestin peptide, at 10 µM, stronger effect = higher value, AP2 beta2 appendage fragment, R879A mutant.
Assay [12] is described as follows: cytosolic pH regulators acting via V-ATPase – S. cerevisiae, pHLuorin, HTS validation (AID 504600; in the data active means response above about 15%;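 further: plate controls were DMSO for no effect and reference compound for full effect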). To be noted: V-ATPase proton transport, at 10 µM, stronger effect = higher value.
Assay [13] relates to anti-desmoglein-3 scFv antibody binding to human DSG3. Put plainly: blockers of pathogenic pemphigus antibody–desmoglein-3 binding – biochemical, validation compound set, bead-based, flow cytometry, pilot screen (AID 588368;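 active means binding below the plate cutoff, the plate median minus 3 SD, with a reading above zero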;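 further: signal is the median channel fluorescence of bead-bound GFP antibody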). The following applies: Protein G beads, DSG3-Fc, scFv-GFP binding, at 10 µM, stronger effect = lower value.
Assay [14] in a line: Nile Red efflux blockade in pump-expressing yeast – validation compound set, multiplex, phenotypic, pilot screen (AID 588506;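 active means efflux inhibition above 0.42, the validation set average plus 4 SD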;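 further: Nile Red retained in cells so higher fluorescence means more efflux inhibition; 0 = negative control wells and 1 = enniatin B 25 µM full block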). To be noted: S. cerevisiae pump-expressing triplex, Nile Red efflux flow cytometry; at 10 µM; stronger effect = higher value; the pumps come from Candida albicans.
Assay [15] concerns the target ATP-binding cassette sub-family B member 6 (Homo sapiens) (UniProt Q9NP58). The assay can be described thus: blockers of ABCB6-driven porphyrin uptake – K562-ABCB6 cells, flow cytometry, validation set, pilot screen (AID 588550;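 active means inhibition above the screen-wide mean plus 3 SD, about 51%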;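 further: 0% = DMSO wells and 100% = benzethonium chloride 70 µM positive control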). To be noted: K562-ABCB6 porphyrin accumulation, 1 h, at 10 µM, stronger effect = higher value.
Assay [16] in a line: AML differentiation inducers, ER-HoxA9 marrow cells – cell-based, GFP/MAC1 double positive, flow cytometry, validation set, primary screen (AID 588685;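 active means differentiation response of at least 50%, scaled between solvent and reference control, from cells with both markers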;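 further: compound exposure lasts four days before antibody staining and flow analysis; 0% = DMSO wells and 100% = 5 µM fulvestrant positive control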). The following applies: stronger effect = higher value, normalized: vehicle 0, fulvestrant 100.

Chain of Beta-adrenergic receptor kinase 1 (Homo sapiens) (P25098 whole entry, looked up): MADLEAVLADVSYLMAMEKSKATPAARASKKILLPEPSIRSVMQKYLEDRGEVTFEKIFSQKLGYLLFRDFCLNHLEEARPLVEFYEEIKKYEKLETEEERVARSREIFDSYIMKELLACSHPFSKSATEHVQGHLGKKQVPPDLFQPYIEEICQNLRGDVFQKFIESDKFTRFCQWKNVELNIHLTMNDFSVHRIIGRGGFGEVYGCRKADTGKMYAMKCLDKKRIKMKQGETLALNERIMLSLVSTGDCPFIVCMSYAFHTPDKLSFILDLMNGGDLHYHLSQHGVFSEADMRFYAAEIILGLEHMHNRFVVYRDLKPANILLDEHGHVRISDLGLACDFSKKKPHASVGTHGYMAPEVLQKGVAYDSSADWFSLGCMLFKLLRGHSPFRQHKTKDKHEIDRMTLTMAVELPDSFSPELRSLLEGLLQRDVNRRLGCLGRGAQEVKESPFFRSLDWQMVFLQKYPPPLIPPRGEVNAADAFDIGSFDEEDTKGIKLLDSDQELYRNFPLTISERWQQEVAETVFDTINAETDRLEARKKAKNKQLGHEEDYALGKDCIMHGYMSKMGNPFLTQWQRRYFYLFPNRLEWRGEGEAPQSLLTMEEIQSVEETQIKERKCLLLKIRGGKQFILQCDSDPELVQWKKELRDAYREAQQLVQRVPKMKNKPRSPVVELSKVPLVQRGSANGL
Chain of ATP-binding cassette sub-family B member 6 (Homo sapiens) (Q9NP58 whole entry, looked up): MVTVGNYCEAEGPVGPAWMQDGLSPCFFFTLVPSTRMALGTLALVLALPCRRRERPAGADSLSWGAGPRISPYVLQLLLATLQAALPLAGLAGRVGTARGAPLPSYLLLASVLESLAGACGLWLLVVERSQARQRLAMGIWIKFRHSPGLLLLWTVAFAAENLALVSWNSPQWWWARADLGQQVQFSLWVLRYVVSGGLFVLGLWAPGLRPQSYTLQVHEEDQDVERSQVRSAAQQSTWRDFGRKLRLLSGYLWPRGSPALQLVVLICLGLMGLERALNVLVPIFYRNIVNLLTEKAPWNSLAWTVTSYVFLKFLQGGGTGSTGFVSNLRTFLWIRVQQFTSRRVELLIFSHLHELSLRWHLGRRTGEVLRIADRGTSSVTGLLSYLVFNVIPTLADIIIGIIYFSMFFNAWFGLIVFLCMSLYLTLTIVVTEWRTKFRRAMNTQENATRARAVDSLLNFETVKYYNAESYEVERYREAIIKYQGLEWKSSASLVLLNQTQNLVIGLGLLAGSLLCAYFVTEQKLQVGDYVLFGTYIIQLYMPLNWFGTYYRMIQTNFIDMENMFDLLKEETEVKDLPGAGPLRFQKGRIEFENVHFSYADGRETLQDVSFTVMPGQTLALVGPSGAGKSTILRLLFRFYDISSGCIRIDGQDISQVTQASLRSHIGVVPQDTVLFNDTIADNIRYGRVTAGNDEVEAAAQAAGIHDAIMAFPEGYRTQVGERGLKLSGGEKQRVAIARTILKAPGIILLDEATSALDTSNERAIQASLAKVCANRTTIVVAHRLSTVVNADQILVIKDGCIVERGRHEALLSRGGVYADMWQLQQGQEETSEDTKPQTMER
Chain of Beta-2 adrenergic receptor (Homo sapiens) (P07550 whole entry, looked up): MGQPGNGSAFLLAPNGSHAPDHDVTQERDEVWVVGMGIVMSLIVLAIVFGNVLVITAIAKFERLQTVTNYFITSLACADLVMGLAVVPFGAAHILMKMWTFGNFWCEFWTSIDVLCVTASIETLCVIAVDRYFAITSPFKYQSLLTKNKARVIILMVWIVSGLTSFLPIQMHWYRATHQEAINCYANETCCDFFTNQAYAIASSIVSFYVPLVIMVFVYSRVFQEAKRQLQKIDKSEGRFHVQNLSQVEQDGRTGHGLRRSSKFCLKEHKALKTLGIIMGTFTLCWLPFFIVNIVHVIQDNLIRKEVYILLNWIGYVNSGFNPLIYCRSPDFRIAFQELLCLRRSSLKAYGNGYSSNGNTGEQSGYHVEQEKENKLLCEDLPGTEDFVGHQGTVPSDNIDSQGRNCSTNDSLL
Chain of Integrin beta-1 (Homo sapiens) + Integrin alpha-4 (Homo sapiens) (P05556 whole entry, looked up): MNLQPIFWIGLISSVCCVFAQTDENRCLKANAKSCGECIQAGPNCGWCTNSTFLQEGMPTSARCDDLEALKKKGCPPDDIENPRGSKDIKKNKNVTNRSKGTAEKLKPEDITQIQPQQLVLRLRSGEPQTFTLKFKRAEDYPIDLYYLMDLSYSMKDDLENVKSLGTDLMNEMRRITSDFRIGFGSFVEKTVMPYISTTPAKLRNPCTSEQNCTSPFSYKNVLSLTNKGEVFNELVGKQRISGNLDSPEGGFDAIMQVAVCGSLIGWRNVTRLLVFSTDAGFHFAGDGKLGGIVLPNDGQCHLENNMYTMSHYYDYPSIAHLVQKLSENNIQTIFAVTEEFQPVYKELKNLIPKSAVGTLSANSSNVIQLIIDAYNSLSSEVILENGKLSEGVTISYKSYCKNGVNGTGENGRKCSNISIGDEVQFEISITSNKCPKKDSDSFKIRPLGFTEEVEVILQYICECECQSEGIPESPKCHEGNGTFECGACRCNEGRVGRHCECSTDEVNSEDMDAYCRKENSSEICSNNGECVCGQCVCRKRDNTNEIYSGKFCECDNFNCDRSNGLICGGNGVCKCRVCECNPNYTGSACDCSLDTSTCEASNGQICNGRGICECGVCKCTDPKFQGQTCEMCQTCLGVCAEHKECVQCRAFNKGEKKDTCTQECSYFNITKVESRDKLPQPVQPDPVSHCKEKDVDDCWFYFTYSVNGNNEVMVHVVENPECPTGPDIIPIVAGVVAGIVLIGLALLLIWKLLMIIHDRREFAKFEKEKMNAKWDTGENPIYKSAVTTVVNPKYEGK
Chain of Integrin beta-1 (Homo sapiens) + Integrin alpha-4 (Homo sapiens) (P13612 whole entry, looked up): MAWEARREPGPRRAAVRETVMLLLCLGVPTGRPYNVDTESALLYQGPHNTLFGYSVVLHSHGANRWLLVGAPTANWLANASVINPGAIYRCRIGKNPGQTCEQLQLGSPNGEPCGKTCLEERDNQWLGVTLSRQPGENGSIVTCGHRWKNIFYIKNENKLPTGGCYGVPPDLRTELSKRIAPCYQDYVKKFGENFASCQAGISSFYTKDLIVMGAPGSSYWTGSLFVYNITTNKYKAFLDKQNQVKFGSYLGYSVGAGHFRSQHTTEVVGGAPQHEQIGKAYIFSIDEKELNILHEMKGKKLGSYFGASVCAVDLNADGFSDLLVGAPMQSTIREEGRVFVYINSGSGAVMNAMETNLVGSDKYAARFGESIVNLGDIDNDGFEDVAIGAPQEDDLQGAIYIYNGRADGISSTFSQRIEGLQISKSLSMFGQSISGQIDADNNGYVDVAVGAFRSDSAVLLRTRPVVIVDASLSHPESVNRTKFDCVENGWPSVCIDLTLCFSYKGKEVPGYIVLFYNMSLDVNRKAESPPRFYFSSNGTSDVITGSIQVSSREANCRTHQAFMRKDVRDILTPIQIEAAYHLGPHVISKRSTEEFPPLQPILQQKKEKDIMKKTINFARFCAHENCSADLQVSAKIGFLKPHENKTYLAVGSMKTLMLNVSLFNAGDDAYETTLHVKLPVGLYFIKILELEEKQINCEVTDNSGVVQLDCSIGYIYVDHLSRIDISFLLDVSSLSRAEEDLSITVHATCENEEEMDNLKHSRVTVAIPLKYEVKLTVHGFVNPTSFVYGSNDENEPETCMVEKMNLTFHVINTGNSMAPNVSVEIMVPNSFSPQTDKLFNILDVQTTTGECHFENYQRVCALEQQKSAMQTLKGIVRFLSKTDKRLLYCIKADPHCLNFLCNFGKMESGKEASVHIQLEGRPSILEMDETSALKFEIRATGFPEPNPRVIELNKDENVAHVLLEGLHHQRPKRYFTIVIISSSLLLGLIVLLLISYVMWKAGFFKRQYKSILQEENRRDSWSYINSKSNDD
Chain of AP-2 complex subunit beta (Homo sapiens) (P63010 whole entry, looked up, the tested form may be a part, one chain of several): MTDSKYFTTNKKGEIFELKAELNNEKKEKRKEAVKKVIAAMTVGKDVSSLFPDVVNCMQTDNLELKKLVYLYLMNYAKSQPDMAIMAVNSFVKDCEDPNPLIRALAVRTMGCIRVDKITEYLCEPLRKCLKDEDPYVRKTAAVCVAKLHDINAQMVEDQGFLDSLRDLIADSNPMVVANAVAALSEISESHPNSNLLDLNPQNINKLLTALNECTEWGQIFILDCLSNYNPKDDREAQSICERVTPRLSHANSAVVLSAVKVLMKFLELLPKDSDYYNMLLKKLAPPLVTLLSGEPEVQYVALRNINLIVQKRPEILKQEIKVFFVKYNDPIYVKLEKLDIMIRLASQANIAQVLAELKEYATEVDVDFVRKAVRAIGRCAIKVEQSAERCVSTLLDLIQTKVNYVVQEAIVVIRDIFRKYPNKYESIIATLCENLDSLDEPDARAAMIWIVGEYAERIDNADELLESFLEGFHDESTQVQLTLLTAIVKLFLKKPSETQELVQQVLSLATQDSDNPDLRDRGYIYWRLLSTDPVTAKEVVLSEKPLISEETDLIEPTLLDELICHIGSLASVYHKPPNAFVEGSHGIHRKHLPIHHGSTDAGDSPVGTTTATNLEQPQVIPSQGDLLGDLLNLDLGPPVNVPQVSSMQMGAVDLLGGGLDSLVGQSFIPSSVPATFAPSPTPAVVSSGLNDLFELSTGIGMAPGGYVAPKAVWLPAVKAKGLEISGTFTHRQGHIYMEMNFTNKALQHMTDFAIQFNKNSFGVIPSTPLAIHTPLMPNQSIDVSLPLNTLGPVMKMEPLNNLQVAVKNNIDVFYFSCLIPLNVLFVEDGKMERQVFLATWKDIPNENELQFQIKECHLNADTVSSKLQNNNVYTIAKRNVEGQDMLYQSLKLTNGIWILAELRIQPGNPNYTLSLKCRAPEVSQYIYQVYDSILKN

For the compound `COc1ccc(Br)cc1C(=O)Nc1ccc(C(=O)O)cc1`, in assay [1], the percent of DMSO control GFP was 107% (inactive). Further, the GFP response vs DMSO in assay [2] is 105% (inactive); in assay [4], 127% (inactive). Further, the percent response of DMSO control in [3] was 88.4% (inactive). For the same compound, in assay [5], the GFP response, % of DMSO is 68.8% (inactive). The double positive events in [6] is 63.9%. Further, the vesicle binding response in [6] is 240% (inactive). Besides, the results for the inhibition in assay [7], in [11] and in assay [15] were -0.45% (inactive), -7.7% (inactive) and -4% (inactive), respectively. In addition, the superoxide response (% of plate) in assay [8] is 97.6% (inactive). Moreover, in assay [9], the aptamer binding inhibition was 3% (inactive). In addition, the response was -0.63% (inactive) in assay [10] and 1.41% (inactive) in [12]. Moreover, the binding (% of control) in assay [13] is 96.3% (inactive). Further, in [14], the efflux inhibition (fraction of control) is -0.04 (inactive). In addition, the differentiation response in assay [16] was 5.13% (inactive).
On to `CCn1c(C)cc2c(c1=O)C(c1ccccc1)C(C(=O)OC)=C(N)O2` (centres undefined), for which the percent of DMSO control GFP in assay [1] was 102% (inactive). The GFP response vs DMSO was 105% (inactive) in [2] and 108% (inactive) in assay [4]. Besides, the percent response of DMSO control in assay [3] is 98.3% (inactive). Moreover, the GFP response, % of DMSO in assay [5] was 111% (inactive). In assay [6], the double positive events was found to be 58.8%. In [6], the vesicle binding response is 167% (inactive). The inhibition in assay [7] is 18.5% (inactive); in [11], 1.11% (inactive); in assay [15], 7% (inactive). Further, the superoxide response (% of plate) in assay [8] is 108% (inactive). For the same compound, the aptamer binding inhibition in assay [9] was 4% (inactive). For the same compound, the results for the response in assay [10] and in assay [12] were -32.4% (inactive) and -16.3% (inactive), respectively. In addition, the binding (% of control) in assay [13] is 102% (inactive). In addition, the efflux inhibition (fraction of control) in assay [14] was 0.04 (inactive). In addition, the differentiation response in [16] was 4.86% (inactive).
Turning to `CNc1c2c(nn1C)CCCC2`, the percent of DMSO control GFP in [1] is 104% (inactive). Moreover, the GFP response vs DMSO is 97.7% (inactive) in [2] and 97% (inactive) in assay [4]. Also, the percent response of DMSO control in assay [3] was 106% (inactive). Also, in assay [5], the GFP response, % of DMSO was 106% (inactive). This compound registered a double positive events in assay [6] of 62.2%. Further, in assay [6], the vesicle binding response is 126% (inactive). The figures for the inhibition in [7], in [11] and in assay [15] were 1.59% (inactive), -17.3% (inactive) and -3% (inactive), respectively. For the same compound, the superoxide response (% of plate) in assay [8] was 115% (inactive). In assay [9], the aptamer binding inhibition was 5% (inactive). For the same compound, the response in assay [10] was 1.87% (inactive); in assay [12] it was -7.05% (inactive). For the same compound, the binding (% of control) in assay [13] is 101% (inactive). Moreover, the efflux inhibition (fraction of control) in assay [14] was -0.19 (inactive). For the same compound, in assay [16], the differentiation response was -3.11% (inactive).
Turning to `CC(=O)N(CCC(Cc1ccccc1)c1ccc2c(c1)OCO2)Cc1ccc(Cl)cc1` (centres undefined), the percent of DMSO control GFP in assay [1] was 93.9% (inactive). The GFP response vs DMSO in assay [2] was 113% (inactive); in [4], 79.2% (inactive). Moreover, in assay [3], the percent response of DMSO control was 103% (inactive). In [5], the GFP response, % of DMSO is 92.2% (inactive). The same compound returned a double positive events in [6] of 59.9%. In addition, the vesicle binding response in assay [6] is 165% (inactive). Also, the figures for the inhibition in assay [7], in assay [11] and in [15] were -9.06% (inactive), -8.25% (inactive) and 6% (inactive), respectively. For the same compound, the superoxide response (% of plate) in assay [8] is 102% (inactive). Further, in [9], the aptamer binding inhibition is -1% (inactive). Besides, the response is -1.43% (inactive) in assay [10] and -2% (inactive) in assay [12]. The binding (% of control) in [13] was 104% (inactive). In addition, in assay [14], the efflux inhibition (fraction of control) was 0.05 (inactive). In assay [16], the differentiation response is -3.28% (inactive).
`CCNC1=C(Cl)C(=O)c2ccccc2C1=O`: in assay [1], the percent of DMSO control GFP is 104% (inactive). Further, the values for the GFP response vs DMSO in assay [2] and in assay [4] were 104% (inactive) and 127% (inactive), respectively. Further, the percent response of DMSO control in [3] is 91.8% (inactive). The GFP response, % of DMSO in [5] was 113% (inactive). The same compound gave a double positive events in assay [6] of 59.8%. In addition, in assay [6], the vesicle binding response is 159% (inactive). Further, the figures for the inhibition in assay [7], in [11] and in assay [15] were 21% (inactive), -22.4% (inactive) and -12% (inactive), respectively. For the same compound, in assay [8], the superoxide response (% of plate) was 229% (inactive). The aptamer binding inhibition in [9] was 3% (inactive). For the same compound, the response was -20% (inactive) in assay [10] and 1.03% (inactive) in [12]. Also, the binding (% of control) in assay [13] is 104% (inactive). Moreover, the efflux inhibition (fraction of control) in assay [14] was -0.09 (inactive). For the same compound, in assay [16], the differentiation response is 0.92% (inactive).
As to `Cn1c([N+](=O)[O-])cnc1COC(N)=O`, in [1], the percent of DMSO control GFP is 92.8% (inactive). Also, the GFP response vs DMSO in [2] is 136% (inactive); in assay [4], 83.6% (inactive). Also, the percent response of DMSO control in assay [3] is 103% (inactive). Also, in [5], the GFP response, % of DMSO was 88.9% (inactive). Moreover, the double positive events in assay [6] came out at 62.7%. Also, the vesicle binding response in assay [6] is 157% (inactive). In addition, the inhibition in [7] was 8.4% (inactive); in assay [11], -5.93% (inactive); in [15] it was 11% (inactive). Also, the superoxide response (% of plate) in assay [8] is 98.7% (inactive). Further, the aptamer binding inhibition in assay [9] was 4% (inactive). Besides, the results for the response in assay [10] and in assay [12] were 5.28% (inactive) and -3.52% (inactive), respectively. The binding (% of control) in assay [13] is 105% (inactive). Besides, in [14], the efflux inhibition (fraction of control) was -0.35 (inactive). Also, the differentiation response in assay [16] was -3.28% (inactive).
Consider `CN1CCCN=C1COC(=O)C(O)(c1ccccc1)C1CCCCC1` (centres undefined), for which the percent of DMSO control GFP in [1] is 103% (inactive). The figures for the GFP response vs DMSO in assay [2] and in [4] were 107% (inactive) and 92.7% (inactive), respectively. The percent response of DMSO control in assay [3] was 93.1% (inactive). In addition, in [5], the GFP response, % of DMSO was 96.5% (inactive). Further, the double positive events in assay [6] was determined as 64%. In addition, the vesicle binding response in [6] was 205% (inactive). The inhibition in [7] was 7.85% (inactive); in [11] it was 12.1% (inactive); in [15] it was -5% (inactive). For the same compound, the superoxide response (% of plate) in assay [8] was 98.5% (inactive). The aptamer binding inhibition in [9] was 6% (inactive). The response was 3.5% (inactive) in assay [10] and 4.32% (inactive) in assay [12]. Also, the binding (% of control) in assay [13] is 91.9% (inactive). Also, the efflux inhibition (fraction of control) in assay [14] was -0.14 (inactive). Besides, the differentiation response in assay [16] was 5.13% (inactive).

What is called inhibition is the relative decrease from the control value, in per cent.
